These results are taken from PubChem BioAssay (NCI).

This is part of a sample that, as a whole, favours compounds with a hit. Of some 83,000 tested, about 20% had one in any assay.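 Percent growth is the endpoint: 0 to 100 indicates growth inhibition (40 means 60% inhibition), 0 means no net growth, and negative values indicate cell death.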 Values without a mark were called inactive. The source made the active and inactive calls. Rule for the calls: active = growth percent below 10; inactive = the rest.

The test system of the test is MOLT-4 leukemia. As to the kind of experiment: NCI-60 one-dose screen, 48 h (100 = growth as untreated, 0 = no growth, -100 = all killed). Conditions: 10 µM unless noted.
Turning to `COC(=O)C(Cc1ccccc1)NC(=O)NC(=O)NC(=O)CI` (configuration not stated), the growth was -30.7% (active). Under `O=C1CCC(C(=O)NCCNCCNC(=O)C2CCC(=O)N2)N1` (configuration not stated) stands 97.2%; under `C(=N/Nc1ncnc2nc[nH]c12)/c1ccccn1`, 22.2%. With `CCCCCCCCCCCCCCCCCCOc1ccc(CC(=O)OCC[N+](C)(C)C)cc1` the figure was 2.06% (active); with `COc1ccc([C@H]2c3cc(OC)c(OC)cc3C=C(C=O)C2CO)cc1OC` (some centres not stated), 49.5%; with `Cc1nn(-c2ccccc2)c(-n2ccnc2)c1/C=N/Nc1nc(-c2ccc(Cl)c(Cl)c2)cs1`, 32.3%. With `Cc1ccc2c(n1)C(=O)C(Cl)=C(Nc1ccccc1C(C)C)C2=O` the figure was 31.9%. Consider `Cc1cccc2c3c(sc12)C(c1ccc(Cl)cc1)C(C#N)=C(/N=C/c1ccc(Cl)cc1)O3` (configuration not stated), for which the growth is 14.2%.

With `Cc1ncc(C(=O)Nc2ccc(CN3CCN(C)CC3)c(C(F)(F)F)c2)cc1C#Cc1ccc(N)nc1`, the growth was 25.9%.

Take `COc1ccc(CN2c3ccccc3Sc3ccccc32)c(F)c1`: the growth was 22.6%. With `COc1ccc(-c2ncnc3c2ncn3CC#CCCl)cc1` the figure was 4.95% (active); with `COc1ccc(C(=O)C[C@]2(O)C(=O)Nc3c(Cl)ccc(Cl)c32)cc1`, 34.1%.

For `c1ccc2c(-c3nc(-c4c[nH]c5ccncc45)cs3)c[nH]c2c1`, the growth was 30%. With `C=CCNc1ccc2c3c(cccc13)C(=O)N(N1C(=O)c3cccc4cccc(c34)C1=O)C2=O` the figure was 101%. With `N#Cc1c(-c2ccccc2)nc(SCC(=O)Nc2nc(-c3ccc(Cl)cc3)cs2)[nH]c1=O` the figure was 89.8%; with `COc1cc(C(=O)/C=C/c2c(Cl)nc3sccn23)cc(OC)c1OC`, 74%. With `COc1ccc(-c2cc(-c3ccc(Cl)cc3)c(C#N)c(=O)n2CCCCCC(=O)Nc2ccccc2N)cc1` the figure was 35.2%. For `COc1cccc(/C=C2\C=C(c3ccccc3)N(Cc3ccccc3)C2=O)c1`, the growth is 59.1%. With `CCOC(=O)c1cn2ncnc(Oc3ccc(NC(=O)NCCN(C)C)c(Cl)c3)c2c1C` the figure was 53.9%; with `COc1ccc(N2C(=O)C(Oc3ccccc3)C2c2ccc(C)cc2)cc1` (configuration not stated), 101%; with `O=[N+]([O-])c1ccc(Cl)c(-c2cc(CCCCO)on2)c1`, 109%. Turning to `COc1cccc2nc3n(c12)C(c1c(F)cccc1F)SC3` (configuration not stated), the growth was 87%.
